Results: ChEMBL document CHEMBL1961873, “Compounds: GSK PKIS; Assays: Nanosyn kinase panel” (2012)

How the values were obtained:
[1] = biological target: T1, Serine/threonine-protein kinase D2 (Homo sapiens) (UniProt Q9BZL6); conditions: at 1 µM;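 also: mean value of PRKD2 inhibition, from the GSK PKIS screening panel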
T1 sequence (whole entry): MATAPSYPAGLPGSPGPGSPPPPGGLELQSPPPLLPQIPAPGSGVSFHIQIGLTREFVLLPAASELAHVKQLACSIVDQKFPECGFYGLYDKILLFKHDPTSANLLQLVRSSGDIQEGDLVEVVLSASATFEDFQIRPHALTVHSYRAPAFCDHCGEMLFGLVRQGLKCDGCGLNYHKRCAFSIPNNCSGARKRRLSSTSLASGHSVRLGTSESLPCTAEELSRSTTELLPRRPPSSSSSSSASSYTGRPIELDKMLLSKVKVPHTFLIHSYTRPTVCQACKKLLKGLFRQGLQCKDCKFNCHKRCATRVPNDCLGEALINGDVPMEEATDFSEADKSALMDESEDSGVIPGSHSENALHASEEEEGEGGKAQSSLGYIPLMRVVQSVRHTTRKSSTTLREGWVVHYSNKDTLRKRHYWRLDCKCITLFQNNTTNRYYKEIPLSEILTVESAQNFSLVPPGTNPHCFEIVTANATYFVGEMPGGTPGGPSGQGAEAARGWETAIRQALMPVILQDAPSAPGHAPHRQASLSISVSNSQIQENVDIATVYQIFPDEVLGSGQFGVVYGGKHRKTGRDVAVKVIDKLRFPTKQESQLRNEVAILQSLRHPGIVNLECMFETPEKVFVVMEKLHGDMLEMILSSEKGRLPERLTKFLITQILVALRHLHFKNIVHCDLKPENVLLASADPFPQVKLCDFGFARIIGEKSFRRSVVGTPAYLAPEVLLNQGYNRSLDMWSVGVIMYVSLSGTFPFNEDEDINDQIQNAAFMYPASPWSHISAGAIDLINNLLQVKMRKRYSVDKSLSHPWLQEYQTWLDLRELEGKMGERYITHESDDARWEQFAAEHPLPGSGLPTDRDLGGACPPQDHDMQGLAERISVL

[2] = biological target: T2, Serine/threonine-protein kinase D3 (Homo sapiens) (UniProt O94806); conditions: at 0.1 µM
T2 sequence (whole entry): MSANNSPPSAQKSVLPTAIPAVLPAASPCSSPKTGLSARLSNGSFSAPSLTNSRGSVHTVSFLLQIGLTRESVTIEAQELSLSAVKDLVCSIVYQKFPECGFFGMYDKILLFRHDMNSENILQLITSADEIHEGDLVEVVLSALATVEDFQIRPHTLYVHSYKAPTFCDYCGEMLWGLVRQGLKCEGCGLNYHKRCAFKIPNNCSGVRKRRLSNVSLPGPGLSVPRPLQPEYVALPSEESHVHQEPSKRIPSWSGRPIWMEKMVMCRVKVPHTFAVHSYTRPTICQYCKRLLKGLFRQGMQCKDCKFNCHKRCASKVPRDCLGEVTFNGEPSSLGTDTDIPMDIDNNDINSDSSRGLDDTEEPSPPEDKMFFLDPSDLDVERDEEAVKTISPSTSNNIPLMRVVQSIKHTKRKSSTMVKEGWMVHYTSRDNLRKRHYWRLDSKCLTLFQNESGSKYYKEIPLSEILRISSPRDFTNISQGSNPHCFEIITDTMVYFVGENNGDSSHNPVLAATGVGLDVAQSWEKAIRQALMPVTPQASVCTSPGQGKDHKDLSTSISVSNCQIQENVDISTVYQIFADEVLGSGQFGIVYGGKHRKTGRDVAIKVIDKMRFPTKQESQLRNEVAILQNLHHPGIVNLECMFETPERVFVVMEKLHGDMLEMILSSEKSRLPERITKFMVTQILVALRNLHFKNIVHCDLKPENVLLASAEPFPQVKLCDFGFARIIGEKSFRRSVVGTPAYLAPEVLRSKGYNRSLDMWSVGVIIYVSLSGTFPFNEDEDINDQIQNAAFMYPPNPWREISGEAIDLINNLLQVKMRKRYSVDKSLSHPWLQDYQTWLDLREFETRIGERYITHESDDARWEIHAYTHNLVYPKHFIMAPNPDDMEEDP

[3] = biological target: T2, Serine/threonine-protein kinase D3 (Homo sapiens); conditions: at 1 µM
[4] = biological target: T3, cGMP-dependent protein kinase 1 (Homo sapiens) (UniProt Q13976); conditions: at 0.1 µM
T3 sequence (whole entry): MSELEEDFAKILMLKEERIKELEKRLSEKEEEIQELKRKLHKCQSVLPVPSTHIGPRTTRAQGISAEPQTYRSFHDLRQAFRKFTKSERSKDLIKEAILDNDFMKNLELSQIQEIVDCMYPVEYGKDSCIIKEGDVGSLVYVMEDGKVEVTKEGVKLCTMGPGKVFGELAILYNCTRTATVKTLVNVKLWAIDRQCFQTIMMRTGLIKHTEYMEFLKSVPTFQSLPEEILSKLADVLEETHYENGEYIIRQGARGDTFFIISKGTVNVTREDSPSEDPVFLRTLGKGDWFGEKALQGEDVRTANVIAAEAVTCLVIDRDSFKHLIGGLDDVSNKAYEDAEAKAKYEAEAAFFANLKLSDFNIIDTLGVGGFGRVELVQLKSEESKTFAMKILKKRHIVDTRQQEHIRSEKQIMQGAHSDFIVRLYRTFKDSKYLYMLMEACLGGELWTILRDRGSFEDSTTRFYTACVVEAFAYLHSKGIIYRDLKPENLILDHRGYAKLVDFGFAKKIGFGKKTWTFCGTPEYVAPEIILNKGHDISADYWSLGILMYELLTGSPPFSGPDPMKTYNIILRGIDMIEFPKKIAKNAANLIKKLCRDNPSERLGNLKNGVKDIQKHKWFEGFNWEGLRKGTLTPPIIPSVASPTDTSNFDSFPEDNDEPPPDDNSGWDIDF

[5] = biological target: T3, cGMP-dependent protein kinase 1 (Homo sapiens); conditions: at 1 µM
[6] = biological target: T4, cGMP-dependent protein kinase 2 (Homo sapiens) (UniProt Q13237); conditions: at 0.1 µM
T4 sequence (whole entry): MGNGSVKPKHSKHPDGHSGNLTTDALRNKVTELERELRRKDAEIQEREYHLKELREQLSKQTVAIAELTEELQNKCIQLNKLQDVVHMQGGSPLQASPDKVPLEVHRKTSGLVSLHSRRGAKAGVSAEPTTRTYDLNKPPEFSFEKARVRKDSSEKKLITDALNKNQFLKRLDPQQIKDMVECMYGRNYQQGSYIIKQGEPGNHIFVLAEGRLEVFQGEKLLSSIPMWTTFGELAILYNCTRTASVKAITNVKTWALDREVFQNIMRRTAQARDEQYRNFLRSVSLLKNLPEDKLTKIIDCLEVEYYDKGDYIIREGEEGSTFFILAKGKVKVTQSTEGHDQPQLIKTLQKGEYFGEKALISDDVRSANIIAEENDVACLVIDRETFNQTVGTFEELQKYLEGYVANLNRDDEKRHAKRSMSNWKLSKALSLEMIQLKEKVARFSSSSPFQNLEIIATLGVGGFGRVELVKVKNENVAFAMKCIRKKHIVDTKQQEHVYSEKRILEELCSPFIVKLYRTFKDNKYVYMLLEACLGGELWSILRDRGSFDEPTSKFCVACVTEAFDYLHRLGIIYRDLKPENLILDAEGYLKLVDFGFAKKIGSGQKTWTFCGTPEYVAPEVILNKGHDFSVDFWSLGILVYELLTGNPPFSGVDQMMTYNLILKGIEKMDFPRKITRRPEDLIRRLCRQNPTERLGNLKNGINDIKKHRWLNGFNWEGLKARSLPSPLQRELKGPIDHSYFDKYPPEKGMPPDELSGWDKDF

[7] = biological target: T4, cGMP-dependent protein kinase 2 (Homo sapiens); conditions: at 1 µM
[8] = biological target: T5, cAMP-dependent protein kinase catalytic subunit PRKX (Homo sapiens) (UniProt P51817); conditions: at 0.1 µM
T5 sequence (whole entry): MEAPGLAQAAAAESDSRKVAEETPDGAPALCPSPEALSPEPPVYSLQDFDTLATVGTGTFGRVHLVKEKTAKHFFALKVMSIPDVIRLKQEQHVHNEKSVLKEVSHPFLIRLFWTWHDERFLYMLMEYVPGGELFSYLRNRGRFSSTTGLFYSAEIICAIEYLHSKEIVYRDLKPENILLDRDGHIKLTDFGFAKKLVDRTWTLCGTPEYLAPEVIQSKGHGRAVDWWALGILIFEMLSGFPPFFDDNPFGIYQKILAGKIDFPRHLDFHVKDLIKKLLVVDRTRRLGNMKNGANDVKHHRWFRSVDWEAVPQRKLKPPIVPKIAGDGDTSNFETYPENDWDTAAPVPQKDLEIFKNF

[9] = biological target: T5, cAMP-dependent protein kinase catalytic subunit PRKX (Homo sapiens); conditions: at 1 µM
[10] = biological target: Rho-associated protein kinase 1 (Homo sapiens) (UniProt Q13464); conditions: at 0.1 µM
Sequence of Rho-associated protein kinase 1 (Homo sapiens) (Q13464 2-1354 limits assumed): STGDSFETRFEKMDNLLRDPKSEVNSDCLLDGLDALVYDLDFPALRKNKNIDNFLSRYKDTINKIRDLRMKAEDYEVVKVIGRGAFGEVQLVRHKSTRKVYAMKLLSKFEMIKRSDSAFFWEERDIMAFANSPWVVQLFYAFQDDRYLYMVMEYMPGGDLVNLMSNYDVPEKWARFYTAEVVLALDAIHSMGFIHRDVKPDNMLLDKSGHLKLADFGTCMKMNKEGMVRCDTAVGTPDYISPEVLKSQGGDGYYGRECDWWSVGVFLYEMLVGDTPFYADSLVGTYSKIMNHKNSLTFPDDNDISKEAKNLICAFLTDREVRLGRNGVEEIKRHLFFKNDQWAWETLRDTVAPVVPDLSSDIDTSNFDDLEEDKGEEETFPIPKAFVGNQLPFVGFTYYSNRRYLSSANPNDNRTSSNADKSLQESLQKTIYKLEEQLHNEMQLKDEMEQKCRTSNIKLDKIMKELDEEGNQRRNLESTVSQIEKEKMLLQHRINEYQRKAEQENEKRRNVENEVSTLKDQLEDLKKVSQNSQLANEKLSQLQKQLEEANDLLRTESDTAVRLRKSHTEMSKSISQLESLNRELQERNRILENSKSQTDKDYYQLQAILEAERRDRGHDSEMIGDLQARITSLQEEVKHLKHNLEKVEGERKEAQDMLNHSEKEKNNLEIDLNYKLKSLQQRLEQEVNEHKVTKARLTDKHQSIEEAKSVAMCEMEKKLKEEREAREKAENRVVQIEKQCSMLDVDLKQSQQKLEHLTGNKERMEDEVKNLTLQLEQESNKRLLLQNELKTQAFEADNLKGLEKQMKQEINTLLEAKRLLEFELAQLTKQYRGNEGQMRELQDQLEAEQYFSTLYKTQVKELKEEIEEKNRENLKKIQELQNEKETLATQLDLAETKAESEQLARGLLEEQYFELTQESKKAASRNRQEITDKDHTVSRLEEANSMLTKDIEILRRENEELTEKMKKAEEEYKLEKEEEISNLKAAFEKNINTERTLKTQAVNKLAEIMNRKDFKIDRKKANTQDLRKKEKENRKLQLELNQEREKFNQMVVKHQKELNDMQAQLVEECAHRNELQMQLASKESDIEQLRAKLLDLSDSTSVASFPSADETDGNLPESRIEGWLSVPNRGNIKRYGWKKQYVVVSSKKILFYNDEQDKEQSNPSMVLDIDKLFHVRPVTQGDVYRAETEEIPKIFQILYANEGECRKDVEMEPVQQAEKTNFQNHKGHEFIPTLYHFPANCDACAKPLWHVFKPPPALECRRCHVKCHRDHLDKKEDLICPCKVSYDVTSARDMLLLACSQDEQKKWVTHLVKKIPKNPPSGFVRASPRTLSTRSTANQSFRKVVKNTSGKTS

[11] = biological target: Rho-associated protein kinase 1 (Homo sapiens) (UniProt Q13464); conditions: at 1 µM
[12] = biological target: Rho-associated protein kinase 2 (Homo sapiens) (UniProt O75116); conditions: at 0.1 µM
Sequence of Rho-associated protein kinase 2 (Homo sapiens) (O75116 whole entry, looked up): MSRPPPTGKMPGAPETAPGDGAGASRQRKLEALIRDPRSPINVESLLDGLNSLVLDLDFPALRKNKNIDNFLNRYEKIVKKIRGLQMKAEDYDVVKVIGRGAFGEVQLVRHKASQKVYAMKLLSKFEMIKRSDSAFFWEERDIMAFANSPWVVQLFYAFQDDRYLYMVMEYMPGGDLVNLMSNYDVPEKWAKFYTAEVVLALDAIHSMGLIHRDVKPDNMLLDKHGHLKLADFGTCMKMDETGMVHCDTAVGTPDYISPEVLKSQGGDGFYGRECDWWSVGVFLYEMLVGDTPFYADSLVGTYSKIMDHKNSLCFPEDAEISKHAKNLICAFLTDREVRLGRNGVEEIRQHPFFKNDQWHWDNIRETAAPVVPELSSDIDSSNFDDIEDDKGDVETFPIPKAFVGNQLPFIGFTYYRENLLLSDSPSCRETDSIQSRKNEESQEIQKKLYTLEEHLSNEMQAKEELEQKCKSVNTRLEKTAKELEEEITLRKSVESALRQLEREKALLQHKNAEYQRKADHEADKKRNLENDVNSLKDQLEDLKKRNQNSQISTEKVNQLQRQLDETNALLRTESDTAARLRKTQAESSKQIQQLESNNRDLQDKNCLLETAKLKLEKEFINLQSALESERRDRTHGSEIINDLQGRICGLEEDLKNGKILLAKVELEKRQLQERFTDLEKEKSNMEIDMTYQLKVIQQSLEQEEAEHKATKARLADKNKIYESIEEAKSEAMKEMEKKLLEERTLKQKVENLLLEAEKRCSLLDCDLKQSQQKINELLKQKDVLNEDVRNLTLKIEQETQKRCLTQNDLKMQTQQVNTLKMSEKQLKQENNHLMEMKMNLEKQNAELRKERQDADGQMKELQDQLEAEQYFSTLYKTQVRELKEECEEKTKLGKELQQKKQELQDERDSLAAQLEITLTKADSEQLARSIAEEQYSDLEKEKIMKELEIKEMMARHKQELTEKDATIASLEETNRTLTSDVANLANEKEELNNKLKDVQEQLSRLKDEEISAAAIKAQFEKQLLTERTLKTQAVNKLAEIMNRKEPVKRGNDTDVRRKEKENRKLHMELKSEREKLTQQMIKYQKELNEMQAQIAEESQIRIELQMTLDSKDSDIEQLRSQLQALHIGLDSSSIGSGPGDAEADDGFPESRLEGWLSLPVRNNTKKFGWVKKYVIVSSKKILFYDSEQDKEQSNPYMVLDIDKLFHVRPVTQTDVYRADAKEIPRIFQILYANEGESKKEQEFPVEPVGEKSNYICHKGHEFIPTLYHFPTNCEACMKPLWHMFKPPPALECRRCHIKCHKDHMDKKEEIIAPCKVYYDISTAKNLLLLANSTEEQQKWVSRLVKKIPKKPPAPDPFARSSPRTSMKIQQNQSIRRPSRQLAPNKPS

[13] = biological target: Rho-associated protein kinase 2 (Homo sapiens) (UniProt O75116); conditions: at 1 µM
[14] = biological target: Ribosomal protein S6 kinase alpha-1 (Homo sapiens) (UniProt Q15418); conditions: at 0.1 µM
Sequence of Ribosomal protein S6 kinase alpha-1 (Homo sapiens) (Q15418 whole entry): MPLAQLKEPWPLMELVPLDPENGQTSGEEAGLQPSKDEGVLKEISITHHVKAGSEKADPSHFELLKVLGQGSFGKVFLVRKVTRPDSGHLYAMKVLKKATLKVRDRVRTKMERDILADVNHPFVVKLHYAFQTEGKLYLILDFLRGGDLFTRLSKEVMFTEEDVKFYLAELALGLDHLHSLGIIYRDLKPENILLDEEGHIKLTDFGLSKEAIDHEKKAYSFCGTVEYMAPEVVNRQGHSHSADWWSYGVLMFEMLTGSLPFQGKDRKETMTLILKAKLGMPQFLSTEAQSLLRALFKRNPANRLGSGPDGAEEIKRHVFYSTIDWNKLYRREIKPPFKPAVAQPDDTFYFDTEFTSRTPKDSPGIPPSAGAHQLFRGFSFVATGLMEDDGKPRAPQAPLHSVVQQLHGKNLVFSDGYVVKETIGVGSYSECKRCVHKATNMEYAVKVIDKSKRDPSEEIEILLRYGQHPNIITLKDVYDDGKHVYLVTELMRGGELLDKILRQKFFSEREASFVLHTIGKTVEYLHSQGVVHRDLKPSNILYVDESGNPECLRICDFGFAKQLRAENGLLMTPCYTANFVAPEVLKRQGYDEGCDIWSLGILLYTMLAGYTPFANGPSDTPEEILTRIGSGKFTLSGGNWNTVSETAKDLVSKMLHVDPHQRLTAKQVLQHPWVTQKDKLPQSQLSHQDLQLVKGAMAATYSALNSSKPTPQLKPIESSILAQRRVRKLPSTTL

[15] = biological target: Ribosomal protein S6 kinase alpha-1 (Homo sapiens) (UniProt Q15418); conditions: at 1 µM
[16] = biological target: Ribosomal protein S6 kinase alpha-3 (Homo sapiens) (UniProt P51812); conditions: at 0.1 µM
Sequence of Ribosomal protein S6 kinase alpha-3 (Homo sapiens) (P51812 whole entry): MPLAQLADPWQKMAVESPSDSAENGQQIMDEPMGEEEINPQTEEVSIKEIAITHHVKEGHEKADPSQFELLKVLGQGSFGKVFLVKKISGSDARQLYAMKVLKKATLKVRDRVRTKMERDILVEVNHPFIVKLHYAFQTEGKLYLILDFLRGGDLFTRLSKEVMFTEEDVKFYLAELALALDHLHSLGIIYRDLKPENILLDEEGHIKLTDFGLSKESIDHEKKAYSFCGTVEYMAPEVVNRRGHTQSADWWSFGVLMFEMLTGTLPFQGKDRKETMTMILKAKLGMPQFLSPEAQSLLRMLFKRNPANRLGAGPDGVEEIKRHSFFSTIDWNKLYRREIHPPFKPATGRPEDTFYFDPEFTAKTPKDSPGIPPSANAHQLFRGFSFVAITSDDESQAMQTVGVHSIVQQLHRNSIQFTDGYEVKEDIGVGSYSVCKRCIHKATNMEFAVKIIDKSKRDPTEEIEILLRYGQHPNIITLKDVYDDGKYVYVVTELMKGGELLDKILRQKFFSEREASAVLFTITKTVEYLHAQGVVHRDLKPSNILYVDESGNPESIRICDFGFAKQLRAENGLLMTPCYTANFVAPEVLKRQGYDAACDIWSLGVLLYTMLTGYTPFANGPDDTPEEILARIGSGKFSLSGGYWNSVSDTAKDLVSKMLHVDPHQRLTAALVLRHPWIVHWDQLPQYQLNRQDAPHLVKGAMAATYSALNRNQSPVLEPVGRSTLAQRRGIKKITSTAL

[17] = biological target: Ribosomal protein S6 kinase alpha-3 (Homo sapiens) (UniProt P51812); conditions: at 1 µM
[18] = biological target: Ribosomal protein S6 kinase alpha-2 (Homo sapiens) (UniProt Q15349); conditions: at 0.1 µM
[19] = biological target: Ribosomal protein S6 kinase alpha-2 (Homo sapiens) (UniProt Q15349); conditions: at 1 µM
[20] = biological target: Ribosomal protein S6 kinase alpha-6 (Homo sapiens) (UniProt Q9UK32); conditions: at 0.1 µM;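 also: reported value is the mean inhibition of RSK4, from the GSK PKIS kinase inhibitor screen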
Sequence of Ribosomal protein S6 kinase alpha-6 (Homo sapiens) (Q9UK32 whole entry): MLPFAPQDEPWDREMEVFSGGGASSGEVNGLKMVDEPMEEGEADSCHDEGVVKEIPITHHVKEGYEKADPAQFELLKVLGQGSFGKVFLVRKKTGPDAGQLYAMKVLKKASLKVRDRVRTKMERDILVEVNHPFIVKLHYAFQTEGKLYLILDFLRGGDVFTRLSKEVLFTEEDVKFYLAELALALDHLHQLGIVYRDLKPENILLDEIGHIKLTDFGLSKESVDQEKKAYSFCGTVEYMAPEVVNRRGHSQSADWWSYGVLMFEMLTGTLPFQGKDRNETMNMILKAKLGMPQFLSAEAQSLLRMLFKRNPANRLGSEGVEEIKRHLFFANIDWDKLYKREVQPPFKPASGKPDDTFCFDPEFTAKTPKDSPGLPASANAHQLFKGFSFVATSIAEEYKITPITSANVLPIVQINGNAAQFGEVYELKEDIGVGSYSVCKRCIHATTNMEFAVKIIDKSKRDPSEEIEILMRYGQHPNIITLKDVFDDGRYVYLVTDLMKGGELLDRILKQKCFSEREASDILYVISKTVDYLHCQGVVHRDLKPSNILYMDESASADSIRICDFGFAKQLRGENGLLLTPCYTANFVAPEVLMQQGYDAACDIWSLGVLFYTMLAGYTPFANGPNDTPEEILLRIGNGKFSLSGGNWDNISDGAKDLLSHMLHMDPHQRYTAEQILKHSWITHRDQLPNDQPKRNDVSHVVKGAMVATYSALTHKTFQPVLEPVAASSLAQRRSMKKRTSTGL

SMILES | inhibition [1] [%] | inhibition [2] [%] | inhibition [3] [%] | inhibition [4] [%] | inhibition [5] [%] | inhibition [6] [%] | inhibition [7] [%] | inhibition [8] [%] | inhibition [9] [%] | inhibition [10] [%] | inhibition [11] [%] | inhibition [12] [%] | inhibition [13] [%] | inhibition [14] [%] | inhibition [15] [%] | inhibition [16] [%] | inhibition [17] [%] | inhibition [18] [%] | inhibition [19] [%] | inhibition [20] [%]
COc1cccc(-n2cnc3c(N/N=C/c4ccncc4)ncnc32)c1 | -5.5 | -3.34 | -4.97 | 0.67 | 3.77 | 3.29 | 4.98 | 1.92 | 5.16 | 0.59 | 1.07 | 3.27 | 6.91 | 2.62 | 4.66 | 2.12 | 4.76 | -0.37 | 0.82 | -0.06
NS(=O)(=O)c1ccc(N/N=C2\C(=O)Nc3ccc(-c4cnco4)cc32)cc1 | 9.15 | -1.69 | 7.39 | 2.42 | 4.22 | 1.06 | 12.7 | 1.53 | 1.83 | 6.06 | 37.6 | 16.3 | 58.3 | -0.32 | 3.8 | -1 | 2.65 | 1.5 | 7.28 | 0.03
COc1cc(Nc2ncc3c(C)nc(-c4cccc(Oc5ccccc5)c4)n3n2)cc(OC)c1OC | 3 | 1.74 | 3.77 | 1.98 | 2.3 | 1.18 | 2.71 | 1.26 | -0.03 | 1.05 | 1.17 | 0.99 | -0.91 | 1.56 | 7.14 | 0.9 | 8.61 | 2.77 | 14.4 | 2.59
O=C1NC(=O)C(c2cccc(Cl)c2)=C1Nc1ccc(Cl)c(C(=O)O)c1 | 3.62 | 2.22 | 2.81 | 1.11 | 2 | -0.19 | 1.58 | 2.51 | 2.74 | -0.01 | 0.78 | 1.95 | 4.98 | 1.51 | 2.92 | 1.25 | 1.6 | 1.79 | 1.6 | 1.24
O=C(Nc1n[nH]c2cc(-c3cc(F)ccc3F)ccc12)C1CC1 | 4.95 | 3.61 | 3.98 | 3.55 | 4.78 | 2.47 | 5.6 | 1.14 | 1.88 | -0.49 | 2.49 | 1.39 | 2.28 | 0.64 | 0.86 | 0.31 | 1.63 | 1.04 | 3.43 | -0.13
COc1ccc2ncn(-c3cc(O[C@H](C)c4ccccc4Cl)c(C(N)=O)s3)c2c1 | -2.98 | 0.19 | -0.76 | 3.47 | 3.01 | 3.48 | 4.43 | 4.11 | 1.58 | 1.76 | 2.68 | 1.42 | 2.59 | -0.02 | 0.44 | -1.13 | -0.23 | 1.47 | 1.88 | 0.03
CS(=O)(=O)CCNCc1cc(-c2cc3c(Nc4ccc(OCc5cccc(F)c5)c(Cl)c4)ncnc3s2)cs1 | 4.68 | 4.68 | 5.41 | 4.85 | 8.33 | 3.09 | 4.67 | 1.65 | 2.04 | 3.25 | 4.5 | 3.92 | 5.77 | -0.03 | 1.94 | 1.24 | 1.57 | 3.28 | 2.95 | 0.77
